What is called AC50 is the midpoint of the concentration-response curve, whichever way the signal moves.

Molecules are shown by their SMILES. Hit rate of the full screen: of about 16,000 compounds, about 5,800 (36%) were called active. Roughly 23% stayed inconclusive and do not appear here. This is one part of the list. Values without a mark were called inactive. Calls come from the whole dose curve; as a rule, active = well fitted curve in the direction sought with a large enough effect; inconclusive = small, poorly fitted or top-dose-only effect, or effect the other way; inactive = no such curve, though single readings can be large or run the other way.
% is set by controls: 0 for no effect and ±100 for the full control effect.

The target in the test is Cytochrome P450 2C19 (Homo sapiens) (UniProt P33261). Put plainly: Cytochrome panel assay with activity outcomes. The settings on record: recombinant CYP, pro-luciferin dealkylation, luminescence, p450-cyp2c19; series mostly up to 57.1 µM.
Cytochrome P450 2C19 (Homo sapiens), sequence (P33261 whole entry, looked up): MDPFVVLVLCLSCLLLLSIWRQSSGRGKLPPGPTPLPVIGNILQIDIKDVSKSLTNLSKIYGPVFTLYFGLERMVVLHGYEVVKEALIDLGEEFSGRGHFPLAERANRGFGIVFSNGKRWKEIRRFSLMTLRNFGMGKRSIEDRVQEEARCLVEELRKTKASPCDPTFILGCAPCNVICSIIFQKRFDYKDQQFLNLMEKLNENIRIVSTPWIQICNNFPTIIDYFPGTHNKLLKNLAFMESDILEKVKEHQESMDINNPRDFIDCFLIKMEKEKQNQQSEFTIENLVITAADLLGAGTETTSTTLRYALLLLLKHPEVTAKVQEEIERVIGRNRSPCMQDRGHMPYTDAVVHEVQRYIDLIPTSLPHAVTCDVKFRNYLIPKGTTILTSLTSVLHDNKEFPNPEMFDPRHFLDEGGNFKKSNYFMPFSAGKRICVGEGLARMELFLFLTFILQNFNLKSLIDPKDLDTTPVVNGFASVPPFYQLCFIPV
Turning to `O=C(c1ccc(F)cc1)C1CCN(CCn2c(=S)[nH]c3ccccc3c2=O)CC1`, the AC50 entry was “inactive”.

For the molecule `COc1ccc(OCCn2c(C)c(/C=N/n3cnnc3)c3ccccc32)cc1`, the AC50 is 355 nM (active).

As to `COc1ccccc1CNc1ncnc2ccc(-c3ccccc3CN(C)C)cc12`, the AC50 result was “inactive”.

As for `CCOC(=O)c1cnc(SCCc2ccccc2)nc1N`, the AC50 is 7940 nM (active).

Take `c1csc(CNc2ccnc(-c3ccc4c(c3)OCO4)n2)c1`: the concentration at half-maximal activity (AC50) is 5010 nM (active).

Regarding `CCOCc1cnc(C)nc1NCC(=O)c1c(C)[nH]c2ccccc12`, the AC50 result was “inactive”.

Consider `c1cc(CNCCN2CCNCC2)ccn1`, for which the activity, negative = inhibition is -34.1% [at 11.4 µM].

For `FC(F)(F)c1ccccc1-n1ccnc1`, the AC50 entry was “inactive”.

Regarding `c1ccc(-c2cccc(N3CCC4(CCNCC4)CC3)c2)cc1`, the AC50 result was “inactive”.

`COc1cc(S(C)=O)ccc1-c1nc2ncccc2[nH]1` (stereo unspecified): the AC50 result was “inactive”.

Regarding `CN1CCCN(C2C3CC4CC(C3)CC2C4)CC1` (stereo unspecified), the AC50 entry was “inactive”.

`C[C@@H](CSC(=N)N)C(N)=O`: the activity, negative = inhibition was 27.2% [at 11.4 µM].

Take `O=C(O)c1ccc2c3c1cccc3c(=O)n1c3ccccc3nc21`: the AC50 was 3980 nM (active).

Take `CSCC[C@H](NC(=O)c1nn(C)c(=O)c2ccccc12)c1nc2ccccc2[nH]1`: the half-maximal activity concentration (AC50) is 14100 nM (active).

`CC(=O)Oc1ccccc1C(=O)Oc1ccccc1C(=O)O`: the activity, negative = inhibition is -8.83% [at 25.6 µM].

In the case of `O=c1cnc2cnc(Oc3cccc(Cl)c3)nc2n1Cc1ccc(F)cc1`, the concentration at half-maximal activity (AC50) was 20000 nM (active).

Take `CC1=C(C(=O)OCc2ccccc2)C(c2cccnc2)c2c(n(C)c(=O)n(C)c2=O)N1` (stereo unspecified): the AC50 was 1000 nM (active).

Consider `Cn1c(=O)c(-c2ccc(F)c(F)c2)nc2cncnc21`, for which the AC50 result is “inactive”.

As for `NNC(=O)c1ccncc1`, the AC50 result is “inactive”.

Consider `c1cncc(CNc2ccnc(-c3ccc4c(c3)OCO4)n2)c1`, for which the half-maximal activity concentration (AC50) was 5010 nM (active).

Turning to `CN(C)CCCN1CCC2(CCC(C(C)(C)C)CC2)CC1`, the activity, negative = inhibition is 40.8% [at 11.4 µM].

With `C=CCNc1oc(/C=C/c2ccccc2)nc1C#N`, the AC50 is 4470 nM (active).

`COc1ccc(Cl)cc1NC(=O)C12CCC(C)(C(=O)O1)C2(C)C` (stereo unspecified): the AC50 is 1260 nM (active).

On to `O=c1[nH]c(SCc2c(Cl)c(Cl)c(Cl)c(Cl)c2Cl)nc(=S)[nH]1`, for which the activity, negative = inhibition was -28.6% [at 11.4 µM].

Take `CCN[C@@H]1C[C@H](C)S(=O)(=O)c2sc(S(N)(=O)=O)cc21`: the AC50 entry was “inactive”.

Turning to `COc1cccc(Cn2c(=O)cnc3cnc(Oc4cccc(Cl)c4)nc32)c1`, the AC50 is 25100 nM (active).

As to `O=C(O)C[C@H]1OCC=C2C[N@@+]3([O-])CC[C@]45c6ccccc6N[C@@H]4[C@@H]1[C@H]2C[C@H]53`, the activity, negative = inhibition is 13.9% [at 11.4 µM].

On to `Oc1[nH]c2ccccc2c1/C=N/c1nccs1`, for which the concentration at half-maximal activity (AC50) was 14100 nM (active).

In the case of `CCOc1ccc(N=C2NC(=O)C(CC(=O)O)S2)cc1` (stereo unspecified), the AC50 result is “inactive”.

`Cc1cccc(CNc2ccnc(-c3cccnc3)n2)c1`: the AC50 was 2510 nM (active).

For the molecule `Cc1cccc(NC(=O)C2(c3ccccc3)CC2(Cl)Cl)c1` (stereo unspecified), the concentration at half-maximal activity (AC50) was 1000 nM (active).

As for `COc1ccc(C(=O)N2CCC3(CCN(Cc4ccc(C#N)cc4)CC3)CC2)cc1`, the AC50 entry was “inactive”.

Regarding `CCCCCCCCCCCCCCCCCC(=O)NC[C@@H](COP(=O)([O-])OCC[N+](C)(C)C)OCC`, the AC50 is 25100 nM (active).

Take `COc1ccc(C2C(C(=O)c3ccco3)=C(O)C(=O)N2Cc2cccnc2)cc1OC` (stereo unspecified): the AC50 result is “inactive”.

With `CCC(Sc1nc2cc3c(cc2c(=O)n1Cc1ccco1)OCO3)C(=O)Nc1ccccc1OC` (stereo unspecified), the half-maximal activity concentration (AC50) is 2510 nM (active).

With `O=C(O)c1cc(=O)c2c(OCC(O)COc3cccc4oc(C(=O)O)cc(=O)c34)cccc2o1`, the AC50 result is “inactive”.

Regarding `COc1c(O[C@H]2O[C@@H](CO)[C@@H](O)[C@@H](O)[C@@H]2O)cc2c(c1OC)-c1ccc(SC)c(=O)cc1[C@H](NC(C)=O)CC2`, the AC50 result was “inactive”.

`O=C1CCCc2ccccc2N1Cc1cccc(Cl)c1`: the AC50 is 501 nM (active).

`CCCn1c(-c2ccccc2)nc2c(=O)n(C)c(=O)[nH]c21`: the AC50 result is “inactive”.

In the case of `c1cncc(-c2nccc(NCc3cccs3)n2)c1`, the AC50 was 7940 nM (active).

Consider `c1ccc(NCCSc2nc3ccccc3s2)cc1`, for which the AC50 was 398 nM (active).

On to `C/C(=C\c1ccco1)C1C(C#N)=C(N)Oc2n[nH]c(-c3ccccc3)c21` (stereo unspecified), for which the AC50 was 2240 nM (active).

`Cc1cc2c(s1)CCCCC(=O)N2`: the AC50 is 22400 nM (active).

In the case of `CCN(CC)CCN1c2ccccc2Sc2ccc3ccccc3c21`, the AC50 was 1000 nM (active).

For `CCCCCCCCCCCCCCC/C=C\[C@H](O)[C@@H](NC(=O)CCCCCCCCCCCCC)OC` (tested in a mixture with another compound), the AC50 result was “inactive”.

For `NS(=O)(=O)c1ccc(N=C2C(=O)Nc3ccccc32)cc1`, the activity, negative = inhibition was -2.67% [at 11.4 µM].

As to `CCOC(=O)N/N=C1/C[C@@H](O)[C@@H](O)[C@@H]2[C@@H]3C(=O)N(c4cccc(Oc5ccccc5)c4)C(=O)[C@H]3CC[C@@H]12`, the activity, negative = inhibition was -10.2% [at 11.4 µM].

As to `CN(C)CCCN1c2ccc3ccccc3c2Sc2cccc(Cl)c21`, the AC50 was 5010 nM (active).

As to `NC(N)=NC(N)=Nc1cccc(Cl)c1`, the AC50 entry was “inactive”.

As for `Cc1cc(C)c(NC(=O)C[C@H](CC(=O)O)c2cccc3ccccc23)c(C(=O)N2CCC3(CCCC3)CC2)c1`, the AC50 result is “inactive”.

As to `O=c1cnc2cnc(Oc3ccccc3)nc2n1Cc1cccs1`, the AC50 is 1260 nM (active).

Turning to `O=C(NC(NC(=S)Nc1cc(Cl)ccc1Cl)C(Cl)(Cl)Cl)c1ccco1` (stereo unspecified), the AC50 was 1580 nM (active).

As to `CN(C)CCCN1c2ccccc2Sc2ccc3ccccc3c21`, the half-maximal activity concentration (AC50) was 1000 nM (active).

For `CCOC(=O)C1=C(c2ccccc2)N=c2s/c(=C\c3ccco3)c(=O)n2C1c1cccs1` (stereo unspecified), the AC50 is 2240 nM (active).

As for `c1ccc(CNc2ccnc(-c3ccc4c(c3)OCO4)n2)cc1`, the AC50 was 2000 nM (active).

On to `Cc1ccc(C2=Nc3ccccc3S[C@@H](c3cccc([N+](=O)[O-])c3)C2)cc1`, for which the AC50 is 3980 nM (active).

As for `CN(C)c1ccccc1CN1CCCN(Cc2ccccc2N(C)C)C1c1ccncc1`, the activity, negative = inhibition was -28.5% [at 11.4 µM].

On to `CN(C)c1ncc2nc(-c3ccc(F)cc3)c(=O)n(C[C@H]3CCCO3)c2n1`, for which the AC50 result was “inactive”.

Regarding `O=C(O)/C=C\c1ccc(O)c(O)c1`, the AC50 entry was “inactive”.

Turning to `OC[C@@H](O)CNc1ncnc2ccccc12`, the activity, negative = inhibition is 1.02% [at 11.4 µM].

For `O=C(c1cc(C(F)(F)F)cc(C(F)(F)F)c1)N1CCC2(CC1)CN(c1ccncc1)C2`, the AC50 result was “inactive”.
